This is part of a sample that, as a whole, favours compounds with a hit. Of some 79,000 tested, about 15% had one in any assay. Unmarked numbers belong to inactive results. Calls of active or inactive are those of the source. Rule as the data show it: active = growth inhibition above about 70%; inactive = the rest.

Assay [1] can be described thus: NCI Yeast Anticancer Drug Screen. Data for the rad50 strain (AID 155).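 Also: 0% = growth of vehicle-only cultures of the same strain.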 The settings on record: S. cerevisiae rad50 strain growth inhibition, active compounds read high. In short, it runs like this:
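Genetically altered yeast (DNA repair pathway); compound treatment; growth inhibition vs vehicle ctrl.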

A short description of assay [2]: NCI Yeast Anticancer Drug Screen. Data for the mec2-1 strain (AID 157). To be noted: S. cerevisiae mec2-1 strain, active compounds read high. In short, it runs like this:
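Vehicle-treated cultures served as reference for growth inhibition of compound-exposed mec2-1 yeast.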

Assay [3] in a line: NCI Yeast Anticancer Drug Screen. Data for the sgs1 mgt1 strain (AID 161).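 Also: 0% = growth of cultures given vehicle only.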 To be noted: S. cerevisiae sgs1 mgt1 strain, active compounds read high. In short, it runs like this: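 Test agents were incubated with a DNA-repair-mutant yeast strain. Growth was then read and compared against vehicle-treated controls.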
A short description of assay [4]: NCI Yeast Anticancer Drug Screen. Data for the cln2 rad14 strain (AID 165).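 Also: 0% = growth equal to vehicle treated cultures.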 To be noted: S. cerevisiae cln2 rad14 strain, active compounds read high. In short, it runs like this:
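Each compound was tested on cln2 rad14 yeast. Inhibition of growth was calculated against vehicle-exposed controls.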

Assay [5] is described as follows: NCI Yeast Anticancer Drug Screen. Data for the bub3 strain (AID 167). The settings on record: S. cerevisiae bub3 mutant strain, active compounds read high. In short, it runs like this:
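Yeast carrying a defined mutation is treated with each compound, and growth is compared with that of vehicle-exposed cells to give inhibition.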

Assay [6] can be described thus: NCI Yeast Anticancer Drug Screen. Data for the mlh1 rad18 strain (AID 175). To be noted: S. cerevisiae mlh1 rad18 strain growth inhibition, active compounds read high. In short, it runs like this: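 Vehicle-treated cultures served as the reference for growth inhibition in a yeast strain carrying DNA damage repair alterations exposed to each compound.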
The mark [7] stands for this setting: at 5.0 µM (retest, dose inferred, filed as 0.5).
The mark [8] stands for this setting: at 50.0 µM (retest, dose inferred, filed as 5.0).

Regarding `Cc1cc(S(=O)(=O)Nc2n[nH]c(-c3ccccn3)n2)c(S)cc1Cl`, the growth inhibition in assay [1] (setting [7]) is -10%; in assay [1] (setting [8]), 92% (active); in assay [1] (at 50.0 µM), 73.8% (active); in assay [2] (setting [7]), 27%; in assay [2] (setting [8]) it was 84% (active); in assay [2] (at 50.0 µM), 53.8%. Further, the growth inhibition in assay [3] (setting [7]) is 18%; in assay [3] (setting [8]), 88% (active); in assay [3] (at 50.0 µM), 55%; in assay [4] (setting [7]) it was -4%; in assay [4] (setting [8]), 85% (active); in assay [4] (at 50.0 µM), 49%. In addition, the growth inhibition in assay [5] (setting [7]) was -29%; in assay [5] (setting [8]), 93% (active); in assay [5] (at 50.0 µM), 69.3%; in assay [6] (setting [7]) it was 0%; in assay [6] (setting [8]), 88% (active); in assay [6] (at 50.0 µM) it was 56%.
For `CCCCCCCCCCCCNC(=O)C[n+]1ccc(C(N)=O)cc1`, the growth inhibition in assay [1] (setting [7]) was -34%; in assay [1] (setting [8]), 72% (active); in assay [1] (at 50.0 µM) it was 61.2%; in assay [2] (setting [7]) it was -6%; in assay [2] (setting [8]), 61%; in assay [2] (at 50.0 µM) it was 49%. For the same molecule, the growth inhibition in assay [3] (setting [7]) is 1%; in assay [3] (setting [8]) it was 77% (active); in assay [3] (at 50.0 µM), 74.2% (active); in assay [4] (setting [7]) it was -6%; in assay [4] (setting [8]) it was 86% (active); in assay [4] (at 50.0 µM) it was 24.6%. For the same molecule, the growth inhibition in assay [5] (setting [7]) is -9%; in assay [5] (setting [8]), 94% (active); in assay [5] (at 50.0 µM), 29.2%; in assay [6] (setting [7]), 0%; in assay [6] (setting [8]) it was 92% (active); in assay [6] (at 50.0 µM) it was 41.8%.
For `O=C1c2ccccc2C(=O)c2c(/C=C\N3CCCCC3)ccnc21`, the growth inhibition in assay [1] (setting [7]) was 40%; in assay [1] (setting [8]) it was 86% (active); in assay [1] (at 50.0 µM), 87.7% (active); in assay [2] (setting [7]) it was 27%; in assay [2] (setting [8]) it was 60%; in assay [2] (at 50.0 µM), 92.4% (active). Besides, the growth inhibition in assay [3] (setting [7]) is 40%; in assay [3] (setting [8]), 99% (active); in assay [3] (at 50.0 µM), 92.6% (active); in assay [4] (setting [7]), 38%; in assay [4] (setting [8]) it was 95% (active); in assay [4] (at 50.0 µM), 90.7% (active). The growth inhibition in assay [5] (setting [7]) was 48%; in assay [5] (setting [8]), 98% (active); in assay [5] (at 50.0 µM) it was 92.3% (active); in assay [6] (setting [7]) it was 37%; in assay [6] (setting [8]), 84% (active); in assay [6] (at 50.0 µM), 90.6% (active).
Regarding `O=CC(O)C(O)C(O)C(O)C(=O)NCCCCCCCCCCCCNC(=O)C(O)C(O)C(O)C(O)C=O` (configuration not stated), the growth inhibition is 19% in assay [1] (setting [7]); 22% in assay [1] (setting [8]); 16.4% in assay [1] (at 50.0 µM); 20% in assay [2] (setting [7]); 27% in assay [2] (setting [8]); 12.2% in assay [2] (at 50.0 µM). The growth inhibition in assay [3] (setting [7]) is -20%; in assay [3] (setting [8]) it was -28%; in assay [3] (at 50.0 µM), 21.9%; in assay [4] (setting [7]) it was -2%; in assay [4] (setting [8]) it was 18%; in assay [4] (at 50.0 µM), 25.2%. Also, the growth inhibition in assay [5] (setting [7]) is -4%; in assay [5] (setting [8]), 10%; in assay [5] (at 50.0 µM), -6.7%; in assay [6] (setting [7]), 20%; in assay [6] (setting [8]) it was 23%; in assay [6] (at 50.0 µM), -20.6%.
Turning to `CC1CCN(c2cc(-c3cc4ccccc4o3)oc(=O)c2C#N)CC1`, the growth inhibition in assay [1] (setting [7]) is 7%; in assay [1] (setting [8]), 1%; in assay [1] (at 50.0 µM), 66.5%; in assay [2] (setting [7]), 2%; in assay [2] (setting [8]), 3%; in assay [2] (at 50.0 µM), 56.7%. Moreover, the growth inhibition in assay [3] (setting [7]) is 3%; in assay [3] (setting [8]), 0%; in assay [3] (at 50.0 µM), 68.5%; in assay [4] (setting [7]), 7%; in assay [4] (setting [8]), -1%; in assay [4] (at 50.0 µM), 33.1%. Further, the growth inhibition was 2% in assay [5] (setting [7]); -1% in assay [5] (setting [8]); 39.9% in assay [5] (at 50.0 µM); -5% in assay [6] (setting [7]); 3% in assay [6] (setting [8]); 74.7% (active) in assay [6] (at 50.0 µM).
In the case of `CC[N+]1(C)CC2CCC(CC2)C1` (configuration not stated), the growth inhibition in assay [1] (setting [7]) was -2%; in assay [1] (setting [8]), -5%; in assay [1] (at 50.0 µM), -1.6%; in assay [2] (setting [7]) it was -3%; in assay [2] (setting [8]), -3%; in assay [2] (at 50.0 µM) it was 35%. Further, the growth inhibition in assay [3] (setting [7]) was -4%; in assay [3] (setting [8]), -2%; in assay [3] (at 50.0 µM), 7.2%; in assay [4] (setting [7]) it was -4%; in assay [4] (setting [8]), -6%; in assay [4] (at 50.0 µM) it was 72% (active). For the same molecule, the growth inhibition is -3% in assay [5] (setting [7]); 2% in assay [5] (setting [8]); -7.15% in assay [5] (at 50.0 µM); -4% in assay [6] (setting [7]); -3% in assay [6] (setting [8]); 7.35% in assay [6] (at 50.0 µM).
`O=[N+]([O-])c1ccccc1Oc1ccc([N+](=O)[O-])c(C(F)(F)F)c1`: the growth inhibition was -4% in assay [1] (setting [7]); 83% (active) in assay [1] (setting [8]); 80.1% (active) in assay [1] (at 50.0 µM); -2% in assay [2] (setting [7]); 74% (active) in assay [2] (setting [8]); 82.7% (active) in assay [2] (at 50.0 µM). The growth inhibition in assay [3] (setting [7]) was 0%; in assay [3] (setting [8]), -24%; in assay [3] (at 50.0 µM), 92.5% (active); in assay [4] (setting [7]) it was -8%; in assay [4] (setting [8]) it was 45%; in assay [4] (at 50.0 µM) it was 45.9%. The growth inhibition in assay [5] (setting [7]) was 2%; in assay [5] (setting [8]) it was 92% (active); in assay [5] (at 50.0 µM), 95.3% (active); in assay [6] (setting [7]) it was -1%; in assay [6] (setting [8]), 90% (active); in assay [6] (at 50.0 µM) it was 92.7% (active).
In the case of `COc1cc(OC)c(/C=C\c2ccnc3ccccc23)c(OC)c1`, the growth inhibition is 35% in assay [1] (setting [7]); 91% (active) in assay [1] (setting [8]); 81.6% (active) in assay [1] (at 50.0 µM); 32% in assay [2] (setting [7]); 93% (active) in assay [2] (setting [8]); 86.3% (active) in assay [2] (at 50.0 µM). Besides, the growth inhibition in assay [3] (setting [7]) is 26%; in assay [3] (setting [8]) it was 96% (active); in assay [3] (at 50.0 µM) it was 84.7% (active); in assay [4] (setting [7]), 19%; in assay [4] (setting [8]), 55%; in assay [4] (at 50.0 µM) it was 37.5%. Besides, the growth inhibition in assay [5] (setting [7]) was 22%; in assay [5] (setting [8]) it was 98% (active); in assay [5] (at 50.0 µM), 35%; in assay [6] (setting [7]), 41%; in assay [6] (setting [8]), 91% (active); in assay [6] (at 50.0 µM), -2.05%.
In the case of `Cc1c(C(=O)O)nc(C(Br)(Br)Br)[nH]c1=O`, the growth inhibition in assay [1] (setting [7]) was 6%; in assay [1] (setting [8]), 8%; in assay [1] (at 50.0 µM), 54.2%; in assay [2] (setting [7]) it was 20%; in assay [2] (setting [8]), 17%; in assay [2] (at 50.0 µM), 4.85%. Moreover, the growth inhibition in assay [3] (setting [7]) was 2%; in assay [3] (setting [8]), 26%; in assay [3] (at 50.0 µM) it was 71.3% (active); in assay [4] (setting [7]), 1%; in assay [4] (setting [8]) it was 0%; in assay [4] (at 50.0 µM), 14.7%. The growth inhibition in assay [5] (setting [7]) was 4%; in assay [5] (setting [8]), 2%; in assay [5] (at 50.0 µM), 1.5%; in assay [6] (setting [7]), 6%; in assay [6] (setting [8]) it was 27%; in assay [6] (at 50.0 µM) it was 53%.

Values taken from PubChem BioAssay (NCI).
